Source: PubChem (The Scripps Research Institute Molecular Screening Center)
Sampled rows, rich in hits. Any-hit rate of the full collection: about 4.1%.
UHRF1 binding – UHRF1 methylated DNA binding inhibitors, primary screen, counter-screen for MBD2 inhibitor project, biochemical, TR-FRET, human UHRF1, single concentration; inhibition, % at 4.4 µM; E3 ubiquitin-protein ligase UHRF1 (Homo sapiens), Q96T88; UHRF1 binding to methylated oligo; 370,000 compounds, 0.75% hits; in the data active = inhibition above about 21%;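 also: UHRF1 SRA domain binding a hemimethylated CpG hairpin DNA probe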
LEDGF integ inh – blockers of LEDGF/p75-dependent integrase strand transfer – biochemical, TR-FRET, high throughput, primary screen. HIV-1 integrase (with human LEDGF/p75). TR-FRET IN-LEDGF/p75 DNA integration, Eu/Cy5. inhibition, % at 3.7 µM. 370,000 compounds, 0.64% hits;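 active = inhibition above the screen-wide mean plus 3 SD, cut at about 13% in these data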;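 also: signal is the Cy5 over europium emission ratio at 671 and 618 nm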
ABHD5-PLIN5 inh – ABHD5-PLIN5 interaction inhibitors, primary screen, cell lysate, split luciferase complementation, luminescence. AID 602281, 2012. 360,000 compounds, 0.78% hits. inhibition, % at 4 µM. Perilipin-5 (Homo sapiens) + 1-acylglycerol-3-phosphate O-acyltransferase ABHD5 (Homo …. Split G. princeps luciferase complementation, 4 h;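 active = inhibition above the mean inhibition across every tested compound plus 3 SD, cut at about 22% in these data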
Target sequence (Q00G26 whole entry, looked up): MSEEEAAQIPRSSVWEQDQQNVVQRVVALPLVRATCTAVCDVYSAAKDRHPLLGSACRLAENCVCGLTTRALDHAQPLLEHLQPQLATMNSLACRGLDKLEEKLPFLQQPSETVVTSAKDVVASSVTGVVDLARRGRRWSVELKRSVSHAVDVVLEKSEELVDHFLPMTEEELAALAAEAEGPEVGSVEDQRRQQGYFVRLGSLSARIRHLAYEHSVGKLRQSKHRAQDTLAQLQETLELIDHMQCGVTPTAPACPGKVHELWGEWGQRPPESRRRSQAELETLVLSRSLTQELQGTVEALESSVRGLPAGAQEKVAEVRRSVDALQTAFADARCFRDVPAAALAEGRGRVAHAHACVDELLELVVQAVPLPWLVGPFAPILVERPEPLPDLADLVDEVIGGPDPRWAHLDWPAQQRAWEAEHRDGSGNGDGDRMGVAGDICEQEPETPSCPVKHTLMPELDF
Target sequence (Q8WTS1 whole entry, looked up): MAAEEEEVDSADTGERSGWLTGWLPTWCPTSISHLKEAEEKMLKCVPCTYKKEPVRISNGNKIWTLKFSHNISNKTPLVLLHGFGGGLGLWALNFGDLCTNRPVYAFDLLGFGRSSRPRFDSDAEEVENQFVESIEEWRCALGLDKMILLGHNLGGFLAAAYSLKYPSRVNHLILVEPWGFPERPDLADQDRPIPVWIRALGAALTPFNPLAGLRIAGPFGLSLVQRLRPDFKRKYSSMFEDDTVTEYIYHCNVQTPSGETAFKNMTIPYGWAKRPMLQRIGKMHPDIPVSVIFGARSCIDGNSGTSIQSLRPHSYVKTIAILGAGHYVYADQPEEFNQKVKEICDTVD
MBD2 DNA inh – inhibitors of MBD2 binding to methylated DNA, primary screen, biochemical, TR-FRET, DNA-binding domain, human; MBD2 binding to methylated oligonucleotide; 370,000 compounds, 0.31% hits; inhibition, % at 4.4 µM; AID 686964, 2013; Methyl-CpG-binding domain protein 2 (Homo sapiens), Q9UBB5; in the data active = inhibition above about 13%
rCAG binder – binders of r(CAG) RNA repeats, primary screen, biochemical, fluorescence; r(CAG) RNA repeat, TO-PRO-1 dye displacement fluorescence; inhibition, % at 3 µM; 370,000 compounds, 1.3% hits;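 active = inhibition above the plate cutoff, the mean of all test compounds on that plate plus 3 SD, cut at about 35% in these data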;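 also: higher means more dye released from RNA so lower well fluorescence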
PRMT1 inh – PRMT1 methyltransferase inhibitors, primary screen, biochemical, fluorescence polarization; Protein arginine N-methyltransferase 1 (Homo sapiens), Q99873; recombinant PRMT1, activity-based probe fluorescence polarization; inhibition, % at 2.79 µM; 370,000 compounds, 1.3% hits; AID 652257, 2013;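 active = inhibition above about 21% made by adding two undisclosed values, limit read from the data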
PRMT1 inh conf – PRMT1 methyltransferase inhibitors, confirmation, biochemical, fluorescence polarization, triplicate; shares compounds with PRMT1 inh; recombinant His-PRMT1, activity-based probe fluorescence polarization; inhibition, % at 2.79 µM; 3,300 compounds, 42% hits;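 active = mean inhibition across replicates above the hit cutoff derived for the earlier primary screen, cut at about 22% in these data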
A number is an active result; i = inactive; nt = no result shown.

SMILES | UHRF1 binding | LEDGF integ inh | ABHD5-PLIN5 inh | MBD2 DNA inh | rCAG binder | PRMT1 inh | PRMT1 inh conf
CC(=O)Nc1ccc(SCCCC(=O)c2ccccc2)cc1 | i | i | i | i | i | 35.4 | 39.1
C[C@H]1CN([C@@H](C)CO)C(=O)CCCn2cc(nn2)CO[C@@H]1CN(C)C(=O)c1ccccc1 | i | i | nt | i | i | i | nt
COc1ccccc1NC(=O)CSC1=NCCN1 | i | i | i | i | i | 31 | i
Cc1ccc(-c2cc(C(=O)N=Nc3c(O)[nH]c4ccccc34)[nH]n2)cc1C | i | i | nt | i | i | i | nt
COc1cccc(-c2ccc(CC[C@H]3O[C@H]4CC[C@H](CO)O[C@H]4C[C@H]3NS(C)(=O)=O)cc2)c1 | i | i | nt | i | i | i | nt
CCCCCCCCc1nc(=S)[nH][nH]1 | i | i | i | i | i | 27 | 37
O=C(Nc1ccc(N2C(=O)CC(c3ccccc3)C2=O)c(Cl)c1)c1ccccn1 (centres undefined) | i | i | nt | i | nt | i | nt
CN1CCc2c(sc3c2C(=O)NC(c2ccc(-c4ccc(Cl)cc4)o2)N3)C1 (centres undefined) | i | i | i | i | i | i | nt
CC1CCC2C(=O)N(c3ccc(S(=O)(=O)c4ccccc4)cc3)C(=O)C2C1 (centres undefined) | i | i | i | i | i | 45 | i
CCC(C)NCCCOc1ccc(C)cc1OC (centres undefined) | i | i | i | i | i | i | nt
Cc1cccc(-c2cccc3c4c([nH]c23)[C@@H]2C[C@H]3[C@@H](CN2CC4)[C@H](C)ON3C)c1 | i | i | nt | i | i | i | nt
CC(=O)Nc1ccc(S(=O)(=O)NCC(=O)NNC(=O)COc2ccccc2Cl)cc1 | i | i | i | i | i | 25 | 22
CCOC(=O)C1=C(C)Nc2nc(=S)[nH]n2C1c1ccc(Cl)cc1 (centres undefined) | i | i | i | i | i | 29 | 25
N#C/C(=C\c1ccc(OCc2ccc(Cl)cc2)cc1)C(=O)Nc1cccc(C(=O)O)c1 | i | i | i | i | i | i | nt
CCN=C1NC(c2ccc(C(F)(F)F)cc2)C(C(=O)OC)=C(C)N1Cc1cccc(C(F)(F)F)c1 (centres undefined) | i | i | nt | i | i | i | nt
COCCN(C(=O)c1cc(-c2ccco2)nc2ccccc12)c1c(N)n(Cc2ccccc2)c(=O)[nH]c1=O | i | i | i | i | i | 83.0 | i
Cc1ccccc1N1CCN(C(=O)c2ccccc2NC(=O)/C=C\C(=O)O)CC1 | i | i | i | i | i | 27 | i
COC(=O)[C@H](CC(C)C)N(CCCc1cn(Cc2ccccc2)nn1)S(=O)(=O)c1ccccc1Br | i | i | nt | i | i | i | nt
COc1c(O)cccc1[C@H](O)C1CCN(CCc2ccc(F)cc2)CC1 | i | i | i | i | i | 29 | i
Cc1ccc(-c2cccc(NC(=O)C3C4C=CC(C4)C3C(=O)O)c2)o1 (centres undefined) | i | i | i | i | i | 53.6 | i
Cc1nc2ccc(NC(=O)c3ccc(F)cc3F)cc2c(=O)[nH]1 | i | i | nt | i | i | i | nt
COC(=O)C1=C(C)N(C)C(=NCc2ccc3c(c2)OCO3)NC1c1ccc(F)cc1 (centres undefined) | i | i | nt | i | i | i | nt
Cn1c(=O)[nH]c(=O)c2c1nc(SCC(=O)O)n2CCc1ccccc1 | i | i | i | i | i | 26 | i
CC(=O)Nc1cc(-c2ccccc2N(C)C)cn2c(-c3cccc(C(F)(F)F)c3)cnc12 | i | i | i | i | i | 99 | i
S=c1[nH]c(-c2ccccc2)cn1/N=C/c1ccc(Br)cc1 | i | i | i | i | i | i | nt
CCC(=O)OCCNc1cc(Sc2nc3ccccc3s2)c2nonc2c1[N+](=O)[O-] | i | i | i | i | i | 68 | 76
C[C@H](O)[C@@H]1CN2CCc3ccc(N4CCOCC4)cc3[C@@H]2C[C@@H]1N(C)CC1CCCCC1 | i | i | nt | i | i | i | nt
